In PubChem BioAssay one finds growth inhibition, inhibition and outcome data, which are given here for 3 compounds.

Values without a mark were called inactive. For part of these data: Entries with a potency or affinity are not part of this list. Activity calls are given as the source filed them. Unless noted, no rule for the calls is given here.

Test [1] in a line: antimalarial activity against Dd2 strain (AID 2302;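 active = growth inhibition above 50% at the single 2 µM test dose, taken to imply half-maximal potency below 2 µM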;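 also: 0% = DMSO untreated growth and 100% = chloroquine plus artemisinin killed control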). The settings on record: P. falciparum Dd2 in RBCs, LDH growth readout, 72 h; at 2 µM; active compounds read high.
Test [2] is described as follows: human hepatoma cell viability loss – ATP luminescence, cytotoxicity control for P. falciparum antimalarial project, primary screen (AID 2303;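 active = inhibition above 50%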;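 also: 0% = DMSO wells and 100% = digitonin-killed cells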). The settings on record: HepG2 viability, 24-48 h, at 10 µM, active compounds read high.
The target in test [3] is L-lactate dehydrogenase (Plasmodium falciparum (isolate CDC / Honduras)) (UniProt Q27743). Kind of test: PfLDH activity inhibition – cell lysate, 3D7 strain, counter-screen for P. falciparum growth inhibition project (AID 2304).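 Also: 0% = vehicle and 100% = reference inhibitor.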 The settings on record: P. falciparum 3D7 crude extract, LDH APAD/NBT absorbance; at 2 µM; active compounds read high.
Chain of L-lactate dehydrogenase (Plasmodium falciparum (isolate CDC / Honduras)) (Q27743 whole entry, looked up): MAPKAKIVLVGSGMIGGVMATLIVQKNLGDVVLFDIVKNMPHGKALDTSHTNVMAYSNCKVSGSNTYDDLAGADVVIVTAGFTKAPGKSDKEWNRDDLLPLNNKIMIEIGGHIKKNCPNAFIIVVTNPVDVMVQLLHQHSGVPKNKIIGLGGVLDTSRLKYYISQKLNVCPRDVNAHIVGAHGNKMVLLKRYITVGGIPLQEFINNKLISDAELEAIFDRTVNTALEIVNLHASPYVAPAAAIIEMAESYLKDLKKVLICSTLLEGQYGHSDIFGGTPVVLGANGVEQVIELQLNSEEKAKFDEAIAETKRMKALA
Test [4] in a line: inhibition of 3D7 malaria parasite growth – strain 3D7 (AID 2306).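 Also: 0% = DMSO wells and 100% = chloroquine plus artemisinin control wells.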 The settings on record: P. falciparum 3D7 erythrocytic growth, LDH absorbance, 72 h; at 2 µM; active compounds read high.
The target in test [5] is Calcium-dependent protein kinase 1 (Plasmodium falciparum (isolate 3D7)) (UniProt P62344). Kind of test: PfCDPK1 kinase inhibitors, biochemical, TCAMS library (AID 1159585; cut-off not given, nearly all actives have IC50 up to about 0.98 µM;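 also: inhibitors leave more ATP so luminescence rises with inhibition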). The settings on record: recombinant PfCDPK1, Kinase-Glo ATP depletion luminescence. For orientation: In Kinase-Glo more light means more ATP remaining.
Chain of Calcium-dependent protein kinase 1 (Plasmodium falciparum (isolate 3D7)) (P62344 whole entry, looked up): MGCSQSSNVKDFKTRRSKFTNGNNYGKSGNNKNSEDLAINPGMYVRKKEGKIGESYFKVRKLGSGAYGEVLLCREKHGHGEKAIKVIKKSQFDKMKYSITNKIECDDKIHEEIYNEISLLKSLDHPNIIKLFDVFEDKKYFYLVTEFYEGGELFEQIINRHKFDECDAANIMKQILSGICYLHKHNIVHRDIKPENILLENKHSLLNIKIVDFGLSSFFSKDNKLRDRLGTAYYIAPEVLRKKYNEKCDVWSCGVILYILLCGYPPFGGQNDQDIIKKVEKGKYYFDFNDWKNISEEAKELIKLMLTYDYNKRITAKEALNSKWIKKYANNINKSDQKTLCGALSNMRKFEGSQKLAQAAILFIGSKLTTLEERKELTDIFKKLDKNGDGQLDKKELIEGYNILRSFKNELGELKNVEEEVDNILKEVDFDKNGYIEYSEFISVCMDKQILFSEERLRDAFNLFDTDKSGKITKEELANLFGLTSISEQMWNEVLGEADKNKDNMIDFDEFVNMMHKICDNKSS
The target of test [6] is Plasmodium falciparum protein kinase 6 (PK6, PF3D7_1337100) (UniProt Q8IDW1). Kind of test: PfPK6 kinase inhibitors, biochemical, TCAMS library (AID 1159586). The settings on record: recombinant PfPK6, Kinase-Glo ATP depletion luminescence.
Chain of Plasmodium falciparum protein kinase 6 (PK6, PF3D7_1337100) (Q8IDW1 1-305): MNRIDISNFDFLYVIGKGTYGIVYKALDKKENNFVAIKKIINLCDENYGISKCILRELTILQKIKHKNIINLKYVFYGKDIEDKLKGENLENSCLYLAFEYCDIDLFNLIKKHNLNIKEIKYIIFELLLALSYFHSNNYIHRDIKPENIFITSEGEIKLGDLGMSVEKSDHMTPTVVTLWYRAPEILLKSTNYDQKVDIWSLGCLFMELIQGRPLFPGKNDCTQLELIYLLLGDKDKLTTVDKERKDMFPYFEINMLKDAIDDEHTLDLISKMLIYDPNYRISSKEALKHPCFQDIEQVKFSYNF
The target of test [7] is Protein kinase 7 (PK7), Plasmodium falciparum 3D7 (PF3D7_0213400) (UniProt Q7YTF7). Kind of test: inhibition of Plasmodium PK7 catalytic activity – biochemical, TCAMS antimalarial set, Kinase-Glo luminescence (AID 1159587). The settings on record: recombinant PfPK7, Kinase-Glo ATP depletion luminescence.
Chain of Protein kinase 7 (PK7), Plasmodium falciparum 3D7 (PF3D7_0213400) (Q7YTF7 1-343): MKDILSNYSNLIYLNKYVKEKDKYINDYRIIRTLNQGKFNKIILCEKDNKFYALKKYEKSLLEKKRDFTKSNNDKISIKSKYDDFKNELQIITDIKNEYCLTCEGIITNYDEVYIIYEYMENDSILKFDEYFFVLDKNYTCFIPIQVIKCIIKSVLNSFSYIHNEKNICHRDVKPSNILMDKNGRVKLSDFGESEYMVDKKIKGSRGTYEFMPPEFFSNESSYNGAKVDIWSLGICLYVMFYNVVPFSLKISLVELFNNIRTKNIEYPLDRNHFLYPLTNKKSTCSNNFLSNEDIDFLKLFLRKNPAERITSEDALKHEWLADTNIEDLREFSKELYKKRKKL
In test [8] the target is Calcium-dependent protein kinase 4 (Plasmodium falciparum (isolate 3D7)) (UniProt Q8IBS5). Kind of test: PfCDPK4 kinase inhibitors, biochemical, TCAMS library (AID 1159588; cut-off not given, nearly all actives have IC50 up to about 0.91 µM). The settings on record: recombinant PfCDPK4, Kinase-Glo ATP depletion luminescence.
Chain of Calcium-dependent protein kinase 4 (Plasmodium falciparum (isolate 3D7)) (Q8IBS5 whole entry, looked up): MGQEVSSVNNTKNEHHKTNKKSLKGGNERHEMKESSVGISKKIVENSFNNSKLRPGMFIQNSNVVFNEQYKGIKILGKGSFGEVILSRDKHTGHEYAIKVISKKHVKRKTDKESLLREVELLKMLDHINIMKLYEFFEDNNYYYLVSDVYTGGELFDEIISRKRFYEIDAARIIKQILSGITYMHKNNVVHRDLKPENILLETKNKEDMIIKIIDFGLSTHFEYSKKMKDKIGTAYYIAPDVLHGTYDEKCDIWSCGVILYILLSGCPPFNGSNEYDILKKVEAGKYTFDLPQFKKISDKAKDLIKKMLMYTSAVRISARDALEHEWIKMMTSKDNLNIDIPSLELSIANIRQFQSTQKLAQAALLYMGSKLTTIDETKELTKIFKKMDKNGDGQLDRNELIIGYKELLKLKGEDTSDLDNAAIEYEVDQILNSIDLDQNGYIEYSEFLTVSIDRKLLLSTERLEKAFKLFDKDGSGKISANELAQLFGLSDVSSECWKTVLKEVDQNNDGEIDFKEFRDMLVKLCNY

The term inhibition denotes the change of the read-out against control, counted positive when it falls.

Turning to `COc1ccc2c(NN=Cc3cccc([N+](=O)[O-])c3)cc(C)nc2c1`, the growth inhibition in test [1] is 97% (active); in test [4], 101% (active). Also, the results for the inhibition in test [2] and in test [3] were 18% and -6%, respectively. Also, the result in test [5], in test [6], in test [7] and in test [8] was inactive.

In the case of `Cc1nn(-c2cccc(C(F)(F)F)c2)c2sc(C(=O)NC3CCN(C(C)C)CC3)cc12`, the growth inhibition was 20% in test [1] and 94% (active) in test [4]. In addition, the figures for the inhibition in test [2] and in test [3] were 98% (active) and -4%, respectively. The outcome in test [5], in test [6], in test [7] and in test [8] was inactive.

As to `O=C(Nc1cc(Cl)cc(Cl)c1)c1cc(Cl)c(=O)n(Cc2ccc(Cl)cc2)c1`, the growth inhibition in test [1] was 57% (active); in test [4], 89% (active). In addition, the inhibition in test [2] and in test [3] was 7% in each case. Also, the result in test [5], in test [6], in test [7] and in test [8] was inactive.
